The record followed here is the antibiotic and cytotoxicity screens of Wong et al. (2023).

Hit rate of the full screen: of about 39,000 compounds, about 3,300 (8.5%) were called active. The sample as a whole holds a higher share of actives than the screen did.

The test relates to HepG2. Description: cytotoxicity call (relative viability < 0.9). Conditions: 10 µM.
For the compound `Cc1ccc(S(=O)(=O)N(C)C[C@@H]2Oc3c(NC(=O)c4ccncc4)cccc3C(=O)N([C@H](C)CO)C[C@H]2C)cc1`, the cytotoxicity call is “inactive”. To `C[C@H](CO)N1C[C@H](C)[C@H](CN(C)C(=O)c2ccccc2)OCCCC[C@H](C)Oc2ccc(NS(=O)(=O)c3cccs3)cc2C1=O` belongs “inactive”.

As to `C[C@H]1CN([C@@H](C)CO)C(=O)c2cccc(NC(=O)c3ccc(-c4nccs4)cc3)c2O[C@@H]1CN(C)S(=O)(=O)c1cn(C)cn1`, the cytotoxicity call was “inactive”. To `C[C@H](CO)N1C[C@H](C)[C@H](CN(C)C(=O)NC2CCCCC2)Oc2c(NC(=O)Nc3ccc(C(F)(F)F)cc3)cccc2C1=O` belongs “active”; to `CC(C)NC(=O)N(C)C[C@@H]1Oc2ccc(NC(=O)NC3CCCCC3)cc2C(=O)N([C@@H](C)CO)C[C@H]1C`, “inactive”. To `COc1ccc(NC(=O)N(C)C[C@@H]2Oc3ccc(NS(C)(=O)=O)cc3C(=O)N([C@H](C)CO)C[C@H]2C)cc1` belongs “inactive”; to `C[C@H]1CN([C@@H](C)CO)C(=O)c2cc(C#CCc3ccccc3)cnc2O[C@H]1CN(C)C(=O)Cc1cccnc1`, “inactive”; to `Cc1ccc(S(=O)(=O)Nc2ccc3c(c2)C(=O)N([C@@H](C)CO)C[C@H](C)[C@H](CN(C)Cc2ccc(C(F)(F)F)cc2)OCCCC[C@H](C)O3)cc1`, “inactive”. To `C[C@H](C(=O)N(C)C[C@H]1OCc2ccccc2-c2c(n(C)c3ccccc23)C(=O)N([C@@H](C)CO)C[C@@H]1C)c1ccccc1` belongs “active”. Regarding `C[C@H]1CN([C@@H](C)CO)C(=O)Cc2cc(NC(=O)CCN3CCOCC3)ccc2O[C@H]1CN(C)Cc1ccc(C(=O)O)cc1`, the cytotoxicity call was “inactive”. To `CSc1nc2nc(N)nc(N)c2s1` belongs “inactive”; to `COc1ccc(NC(=O)N(C)C[C@@H]2Oc3ncc(-c4cccc(C(F)(F)F)c4)cc3C(=O)N([C@H](C)CO)C[C@@H]2C)cc1`, “inactive”. Consider `COc1ccc(CN(C)C[C@@H]2OCCCC[C@H](C)Oc3ccc(NC(=O)NC4CCCCC4)cc3C(=O)N([C@H](C)CO)C[C@@H]2C)cc1`, for which the cytotoxicity call was “inactive”. To `C[C@H](CO)N1C[C@H](C)[C@@H](CN(C)C(=O)Nc2ccccc2)Oc2ccc(NC(=O)Cn3cnnn3)cc2CC1=O` belongs “inactive”. Under `Cc1noc(C)c1NC(=O)N(C)C[C@H]1Oc2c(NC(=O)Nc3ccc(C(F)(F)F)cc3)cccc2C(=O)N([C@@H](C)CO)C[C@H]1C` stands “active”; under `Cn1c(=O)c2c(ncn2CCNC2=NCCC2)n(C)c1=O`, “inactive”; under `COc1ccc(C2Sc3ccccc3N(CCN(C)C)C(=O)C2OC(C)=O)cc1.Cl` (stereo unspecified), “inactive”. On to `C[C@@H]1CN([C@@H](C)CO)C(=O)c2cc(NC(=O)Nc3ccccc3)ccc2O[C@@H]1CN(C)S(C)(=O)=O`, for which the cytotoxicity call is “inactive”. To `C[C@@H]1CN([C@H](C)CO)C(=O)c2cccc(NC(=O)c3ccc(-c4nccs4)cc3)c2O[C@@H]1CN(C)CC1CCCCC1` belongs “inactive”; to `O=C(C[C@H]1C[C@H]2c3cc(NS(=O)(=O)c4ccc(F)cc4)ccc3O[C@H]2[C@H](CO)O1)NCc1cccc(F)c1`, “inactive”; to `C[C@@H]1CN([C@H](C)CO)C(=O)c2cc(NS(=O)(=O)c3ccc(F)cc3)ccc2O[C@@H](C)CCCCO[C@H]1CN(C)S(=O)(=O)c1ccc(Cl)cc1`, “inactive”.

As for `Cc1ccc(S(=O)(=O)N(C)C[C@H]2Oc3cc(C#Cc4ccccc4)ccc3S(=O)(=O)N([C@@H](C)CO)C[C@@H]2C)cc1`, the cytotoxicity call is “inactive”. Under `C[C@H](CO)N1C[C@H](C)[C@H](CN(C)C(=O)Nc2ccc(C(F)(F)F)cc2)Oc2c(NS(=O)(=O)c3ccc(Cl)cc3)cccc2C1=O` stands “active”. Under `C[C@@H]1CN([C@@H](C)CO)C(=O)c2cccc(NS(=O)(=O)c3ccc(Cl)cc3)c2O[C@H]1CN(C)Cc1ccc(Oc2ccccc2)cc1` stands “inactive”.

On to `C[C@@H]1CN([C@@H](C)CO)C(=O)c2cc(NC(=O)c3ccncc3)ccc2O[C@@H](C)CCCCO[C@@H]1CN(C)S(C)(=O)=O`, for which the cytotoxicity call is “inactive”. On to `C[N+](C)(C)CCCCNC(=O)[C@H]1C[C@H]2C(=O)N3CCC[C@H]3C(=O)N2[C@H]1c1cccc(OCCO)c1`, for which the cytotoxicity call was “active”. To `O=C(N[C@H](c1ccc2ccccc2n1)c1cccs1)C1CCN(Cc2cccc(C(F)(F)F)c2)CC1` belongs “inactive”; to `O=C(Nc1ccccc1)Nc1ccc(Nc2ccccc2)cc1`, “active”. Under `C[C@H]1CN([C@@H](C)CO)C(=O)Cc2cc(NC(=O)Nc3ccc(C(F)(F)F)cc3)ccc2O[C@@H]1CN(C)Cc1ccc(C(=O)O)cc1` stands “inactive”. To `COc1ccc(CN(C)C[C@@H]2OCCCC[C@H](C)Oc3ccc(NS(=O)(=O)c4ccc(F)cc4)cc3C(=O)N([C@H](C)CO)C[C@@H]2C)cc1` belongs “active”.

For the compound `C[C@@H]1CN([C@@H](C)CO)C(=O)c2cc(NC(=O)C3CCCCC3)ccc2O[C@H]1CN(C)Cc1ccc(Cl)c(Cl)c1`, the cytotoxicity call was “inactive”.

For the compound `CS(=O)(=O)Nc1ccc2c(c1)[C@H]1C[C@@H](CC(=O)NCC3CC3)O[C@@H](CO)[C@H]1O2`, the cytotoxicity call is “inactive”. Under `C[C@H](CO)N1C[C@H](C)[C@@H](CN(C)CC2CCCCC2)Oc2ccc(NC(=O)Cc3cn(C)c4ccccc34)cc2C1=O` stands “inactive”; under `C[C@@H]1CN([C@@H](C)CO)C(=O)c2cc(NC(=O)Nc3ccc(C(F)(F)F)cc3)ccc2O[C@@H](C)CCCCO[C@@H]1CN(C)C(=O)C1CCCCC1`, “inactive”; under `C[C@H](CO)N1C[C@H](C)[C@@H](CN(C)Cc2ccccc2)OCCCC[C@H](C)Oc2ccc(NC(=O)Nc3ccccc3)cc2C1=O`, “inactive”. Under `O=C(CCCN1CCC(O)(c2ccc(Cl)cc2)CC1)c1ccc(F)cc1` stands “active”; under `CC(=O)O[C@H]1C[C@](C)(O)C2=C[C@@H](O)[C@@](C)(O)[C@@H]2[C@H]2OC(=O)[C@@H](C)[C@@H]21`, “inactive”. Under `C[C@H]1CN([C@@H](C)CO)C(=O)c2cc(NS(=O)(=O)c3ccc(F)cc3)ccc2O[C@H]1CN(C)Cc1ccc(Oc2ccccc2)cc1` stands “inactive”. Take `CC(C)NC(=O)N(C)C[C@@H]1Oc2c(NC(=O)Nc3ccc4c(c3)OCO4)cccc2C(=O)N([C@@H](C)CO)C[C@@H]1C`: the cytotoxicity call was “inactive”.

As for `Nc1nc(=O)n([C@@H]2O[C@H](CO)[C@@H](O)[C@@H]2F)cc1I`, the cytotoxicity call was “inactive”.

Consider `C[C@@H]1CN([C@H](C)CO)C(=O)c2c(c3ccccc3n2C)-c2ccccc2CO[C@H]1CN(C)S(=O)(=O)c1ccc(Cl)cc1`, for which the cytotoxicity call is “inactive”. To `C[C@@H]1CN([C@@H](C)CO)S(=O)(=O)c2ccc(C3=CCCCC3)cc2O[C@H]1CN(C)C(=O)C1CCOCC1` belongs “inactive”. As to `C[C@@H]1CN([C@@H](C)CO)C(=O)c2cccc(NC(=O)NC3CCCCC3)c2O[C@@H]1CN(C)Cc1ccc(Cl)c(Cl)c1`, the cytotoxicity call was “inactive”. To `C[C@H](CO)N1C[C@H](C)[C@@H](CN(C)C(=O)Nc2ccccc2)Oc2ccc(NC(=O)CCN3CCOCC3)cc2CC1=O` belongs “inactive”; to `CC(C)NC(=O)Nc1ccc2c(c1)C(=O)N([C@H](C)CO)C[C@@H](C)[C@H](CN(C)C(=O)Nc1ccc(C(F)(F)F)cc1)OCCCC[C@H](C)O2`, “inactive”. To `C[C@@H]1CC[C@@]2(OC1)O[C@H]1C[C@H]3[C@H]4C[C@@H](O)[C@H]5C[C@@H](O[C@@H]6O[C@H](CO)[C@H](O[C@@H]7O[C@H](CO)[C@@H](O)[C@H](O[C@@H]8OC[C@@H](O)[C@H](O)[C@H]8O)[C@H]7O[C@@H]7O[C@H](CO)[C@@H](O[C@@H]8O[C@H](CO)[C@@H](O)[C@H](O)[C@H]8O)[C@H](O)[C@H]7O)[C@H](O)[C@H]6O)[C@H](O)C[C@]5(C)[C@@H]4CC[C@]3(C)[C@H]1[C@@H]2C` belongs “active”. To `CC(C)=CCC/C(C)=C/CC/C(C)=C/CCC(=O)OC/C=C(\C)CCC=C(C)C` belongs “inactive”; to `COC(=O)[C@@]12OC[C@]34[C@H]([C@@H](O)[C@@H]1O)[C@@]1(C)CC(=O)C(=O)[C@H](C)[C@@H]1C[C@H]3OC(=O)[C@H](OC(=O)/C=C(\C)C(C)C)[C@@H]24`, “active”; to `O=c1/c(=C\c2ccc(F)cc2)sc2n1CCN=2`, “inactive”.

Regarding `O=C(C[C@@H]1C[C@@H]2c3cc(NS(=O)(=O)c4ccc(F)cc4)ccc3O[C@@H]2[C@H](CO)O1)NCCc1ccccc1`, the cytotoxicity call is “inactive”. Under `O=C(C[C@H]1CC[C@H](NC(=O)c2cccnc2)[C@@H](CO)O1)NCCN1CCCCC1` stands “inactive”. To `Cc1ccc(S(=O)(=O)N(C)C[C@H]2Oc3ccc(NS(C)(=O)=O)cc3CC(=O)N([C@H](C)CO)C[C@H]2C)cc1` belongs “inactive”; to `CO[C@@H](CN(C)S(=O)(=O)c1ccc(C)cc1)[C@H](C)CN([C@H](C)CO)S(=O)(=O)c1cccc(Cl)c1`, “inactive”. Under `Cc1ccc2sc(N(CCCN(C)C)C(=O)c3ccc(S(=O)(=O)N(C)C4CCCCC4)cc3)nc2c1C` stands “active”; under `CC(C)NC(=O)Nc1ccc2c(c1)CC(=O)N([C@H](C)CO)C[C@H](C)[C@H](CN(C)Cc1ccc(Oc3ccccc3)cc1)O2`, “inactive”; under `COc1ccc(CN(C)C[C@H]2Oc3c(NC(=O)c4ccc(-c5nccs5)cc4)cccc3C(=O)N([C@@H](C)CO)C[C@H]2C)cc1`, “inactive”. Regarding `C[C@@H]1CCCCO[C@H](CN(C)Cc2ccc(C(F)(F)F)cc2)[C@@H](C)CN([C@@H](C)CO)C(=O)c2cc(N(C)C)ccc2O1`, the cytotoxicity call is “inactive”. As to `CO[C@H]1C[C@@H](C[C@@H](C)[C@H]2CC(=O)[C@H](C)/C=C(\C)[C@@H](O)[C@H](OC)C(=O)[C@H](C)C[C@H](C)/C=C/C=C\C=C(C)[C@H](OC)C[C@@H]3CC[C@@H](C)[C@@](O)(O3)C(=O)C(=O)N3CCCC[C@H]3C(=O)O2)CC[C@H]1OC(=O)C(C)(CO)CO`, the cytotoxicity call was “active”. Under `C[C@H]1CN([C@@H](C)CO)S(=O)(=O)c2ccc(C#CCN(C)C)cc2O[C@@H]1CN(C)Cc1ccc2c(c1)OCO2` stands “inactive”; under `CCC(=O)N1CCC[C@@H]1C(=O)O`, “inactive”. Under `C[C@H](CO)N1C[C@H](C)[C@H](CN(C)C(=O)Cc2ccccc2)OCCCC[C@H](C)Oc2ccc(NS(=O)(=O)c3ccc(Cl)cc3)cc2C1=O` stands “inactive”; under `C[C@@H]1CN([C@H](C)CO)C(=O)c2cc(NC(=O)C3CCCCC3)ccc2O[C@@H](C)CCCCO[C@H]1CN(C)Cc1ccncc1`, “inactive”. Regarding `C[C@@H]1CCCCO[C@@H](CN(C)CC2CCCCC2)[C@@H](C)CN([C@@H](C)CO)C(=O)c2cc(NC(=O)Nc3ccc(F)cc3)ccc2O1`, the cytotoxicity call was “inactive”. To `CN1CCN(C(=O)[C@@H]2[C@@H](C(=O)O)[C@H]3CC[C@H]2O3)CC1` belongs “inactive”; to `Cc1ccc(S(=O)(=O)N(C)C[C@H]2Oc3ccc(NS(=O)(=O)c4c(C)noc4C)cc3C(=O)N([C@H](C)CO)C[C@@H]2C)cc1`, “inactive”.

On to `C[C@H](CO)N1C[C@H](C)[C@@H](CN(C)S(=O)(=O)c2ccc3ccccc3c2)OCc2cnnn2CCCC1=O`, for which the cytotoxicity call was “inactive”.
